Values joined by “and” are separate entries in the source; they are usually repeats but may differ in a detail not shown here. Equal entries are not always repeated. Inconclusive results are not listed. Entries that show only a call come without a potency. A number with no mark means an inactive call. Active and inactive are the calls of the source. Unless noted, calls come from the whole dose curve; as a rule, active = well fitted cell-killing curve with a large enough effect in the repeat runs (not every such curve was filed as active); inconclusive = weak or mixed curves, or effect the other way; inactive = no such curve, though single readings can be large or run the other way.
Tested on: not listed separately
Test: qHTS assay to identify small molecule antagonists of the farnesoid-X-receptor (FXR) signaling pathway - cell viability counter screen (AID 743221); note: nearly all actives have a fitted effect of over 50% in size; note: potency is the fitted concentration of half-maximal effect
Details: FXR-bla HEK293T viability, CellTiter-Glo luminescence, 16 h; series mostly up to 62.6 µM; activity change, negative = cytotoxicity: at the top concentration
Summary of the method: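 Here viability was scored by luminescence after CellTiter-Glo addition to wells already read for beta-lactamase. Prior treatment: compound plus CDCA (50 uM final), 16 h, 37 C, HEK 293T FXR-bla cells.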
With `CC1=CC(=O)CC(C)(C)C1` the Potency was “inactive”. For `Clc1cccc(Cl)c1NC1=NCCN1`, the Potency was “inactive”. With `CC1(C)C(=O)N(Cl)C(=O)N1Cl` the Potency was “inactive”. With `CCCCCCCC(=O)O` the Potency was “inactive”. For `O=C1O[C@H]([C@H](O)CO)C(O)=C1O`, the Potency was “inactive”. With `CS(=O)(=O)c1ccc(Cl)cc1` the Potency was “inactive”. With `OB(O)O` the Potency was “inactive”. With `CC(=O)OCc1ccc2c(c1)OCO2` the Potency was “inactive”. For `CCCCCCCCCCCCCC(=O)O`, the Potency was “inactive”. For `CC1(C)[C@@H](O[C@H]2O[C@H](C(=O)O)[C@@H](O)[C@H](O)[C@H]2O[C@@H]2O[C@H](C(=O)O)[C@@H](O)[C@H](O)[C@H]2O)CC[C@]2(C)[C@H]3C(=O)C=C4[C@@H]5C[C@@](C)(C(=O)O)CC[C@]5(C)CC[C@@]4(C)[C@]3(C)CC[C@@H]12`, the “activity change, negative = cytotoxicity” value was -4.3%. For `Cc1ccncc1`, the Potency was “inactive”. For `O=Cc1ccc(CO)o1`, the Potency was “inactive”. With `CC(=O)Nc1ccc(CC(=O)O)cc1` the Potency was “inactive”. With `COc1cc(NC(=O)CC(C)=O)c(OC)cc1Cl` the Potency was “inactive”. For `CC(COCC(C)OC(=O)c1ccccc1)OC(=O)c1ccccc1` (stereo not drawn), the Potency was “inactive”. With `CC(C)c1ccc(C(C)C)cc1` the Potency was “inactive”. With `CCN(CC)CCNC(=O)c1ccc(N)cc1` the Potency was “inactive”. For `O=C(NCC1CCCCN1)c1cc(OCC(F)(F)F)ccc1OCC(F)(F)F` (stereo not drawn), the Potency was “inactive”. For `C[n+]1ccn(CCO)c1`, the Potency was “inactive”. For `C=CC(=O)NCOCCCC`, the Potency was “inactive”. For `O=[N+]([O-])c1cc(C(F)(F)F)ccc1Cl`, the Potency was “inactive”. In the case of `CCCCC(=O)O`, the Potency is reported as “inactive”. For `C1CCCNCC1`, the Potency was “inactive”. With `COc1ccc2cc3[n+](cc2c1OC)CCc1cc2c(cc1-3)OCO2` the “activity change, negative = cytotoxicity” value was -3.25%. With `Nc1nc(N)c2nc(-c3ccccc3)c(N)nc2n1` the Potency was “inactive”. In the case of `COc1ccc([C@@H]2CC(=O)c3c(O)cc(O[C@@H]4O[C@H](CO[C@@H]5O[C@@H](C)[C@H](O)[C@@H](O)[C@H]5O)[C@@H](O)[C@H](O)[C@H]4O)cc3O2)cc1OC`, the Potency is reported as “inactive”. In the case of `CCCN(CCC)C(=O)SCC`, the Potency is reported as “inactive”. With `CC/C(C)=N/O` the Potency was “inactive”. For `CC/C=C(\C(=O)N[C@@H]1C(=O)N2C(C(=O)OCOC(=O)C(C)(C)C)=C(COC(N)=O)CS[C@H]12)c1csc(N)n1`, the Potency was “inactive”. In the case of `COC(=O)CCCCC(=O)OC`, the Potency is reported as “inactive”. With `C[Si](C)(C)N[Si](C)(C)C` the Potency was “inactive”. In the case of `COC(=O)/C=C\C(=O)OC`, the Potency is reported as “inactive”. With `O=C1C(N(CO)C(=O)NCO)N(CO)C(=O)N1CO` (stereo not drawn) the Potency was “inactive”. With `NC(N)=S` the Potency was “inactive”. For `c1cnc2c(c1)ccc1cccnc12`, the Potency was 24.8 µM (active) and 776 nM (active) and 174 nM (active). In the case of `Nc1cccc(N)n1`, the Potency is reported as “inactive”. In the case of `OCC(CO)(CO)CO`, the Potency is reported as “inactive”. With `Oc1ccc(Cc2ccccc2O)cc1` the Potency was “inactive”.

Biological target: Vitamin D3 receptor (Homo sapiens) (UniProt P11473)
Sequence (P11473 whole entry, looked up): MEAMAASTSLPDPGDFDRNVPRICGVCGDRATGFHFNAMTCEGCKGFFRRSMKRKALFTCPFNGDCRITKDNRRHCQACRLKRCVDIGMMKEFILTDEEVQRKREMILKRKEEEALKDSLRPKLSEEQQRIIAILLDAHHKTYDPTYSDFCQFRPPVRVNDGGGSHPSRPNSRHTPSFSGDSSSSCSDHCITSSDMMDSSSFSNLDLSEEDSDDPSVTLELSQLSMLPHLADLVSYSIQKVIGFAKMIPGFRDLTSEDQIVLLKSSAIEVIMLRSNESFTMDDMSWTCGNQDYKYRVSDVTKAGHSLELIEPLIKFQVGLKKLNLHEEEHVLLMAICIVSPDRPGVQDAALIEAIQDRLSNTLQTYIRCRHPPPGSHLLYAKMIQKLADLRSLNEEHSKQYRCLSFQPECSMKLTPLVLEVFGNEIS
Test: qHTS assay to identify small molecule agonists of the vitamin D receptor (VDR) signaling pathway (AID 743222; calls by dose curve)
Details: HEK293T VDR-UAS-bla, beta-lactamase FRET ratio, 16 h; series mostly up to 63.5 µM; activation: at the top concentration
Summary of the method: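 Tox21 cell reporter format: VDR-bla line, 16 h compound exposure in 5% CO2 at 37C, then fluorescence intensity after 2 h with LiveBLAzer B/G FRET substrate.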
With `CC1=CC(=O)CC(C)(C)C1` the outcome was “inactive”. With `Clc1cccc(Cl)c1NC1=NCCN1` the outcome was “inactive”. For `CC1(C)C(=O)N(Cl)C(=O)N1Cl`, the outcome was “inactive”. In the case of `CCCCCCCC(=O)O`, the outcome is reported as “inactive”. For `CS(=O)(=O)c1ccc(Cl)cc1`, the outcome was “inactive”. With `OB(O)O` the outcome was “inactive”. In the case of `CC(=O)OCc1ccc2c(c1)OCO2`, the outcome is reported as “inactive”. With `CCCCCCCCCCCCCC(=O)O` the outcome was “inactive”. For `CC1(C)[C@@H](O[C@H]2O[C@H](C(=O)O)[C@@H](O)[C@H](O)[C@H]2O[C@@H]2O[C@H](C(=O)O)[C@@H](O)[C@H](O)[C@H]2O)CC[C@]2(C)[C@H]3C(=O)C=C4[C@@H]5C[C@@](C)(C(=O)O)CC[C@]5(C)CC[C@@]4(C)[C@]3(C)CC[C@@H]12`, the outcome was “inactive”. With `Cc1ccncc1` the outcome was “inactive”. In the case of `O=Cc1ccc(CO)o1`, the “activation” value is reported as -11.4%. With `CC(COCC(C)OC(=O)c1ccccc1)OC(=O)c1ccccc1` (stereo not drawn) the outcome was “inactive”. With `CC(C)c1ccc(C(C)C)cc1` the outcome was “inactive”. In the case of `O=C(NCC1CCCCN1)c1cc(OCC(F)(F)F)ccc1OCC(F)(F)F` (stereo not drawn), the “activation” value is reported as -0.365%. For `C[n+]1ccn(CCO)c1`, the outcome was “inactive”. For `C=CC(=O)NCOCCCC`, the outcome was “inactive”. For `CCCCC(=O)O`, the outcome was “inactive”. With `COc1ccc([C@@H]2CC(=O)c3c(O)cc(O[C@@H]4O[C@H](CO[C@@H]5O[C@@H](C)[C@H](O)[C@@H](O)[C@H]5O)[C@@H](O)[C@H](O)[C@H]4O)cc3O2)cc1OC` the outcome was “inactive”. In the case of `CCCN(CCC)C(=O)SCC`, the outcome is reported as “inactive”. In the case of `CC/C(C)=N/O`, the outcome is reported as “inactive”. For `CC/C=C(\C(=O)N[C@@H]1C(=O)N2C(C(=O)OCOC(=O)C(C)(C)C)=C(COC(N)=O)CS[C@H]12)c1csc(N)n1`, the outcome was “inactive”. In the case of `COC(=O)CCCCC(=O)OC`, the “activation” value is reported as -0.687% [at 81.1 µM]. In the case of `C[Si](C)(C)N[Si](C)(C)C`, the outcome is reported as “inactive”. With `COC(=O)/C=C\C(=O)OC` the “activation” value was -1.07%. In the case of `O=C1C(N(CO)C(=O)NCO)N(CO)C(=O)N1CO` (stereo not drawn), the outcome is reported as “inactive”. In the case of `NC(N)=S`, the outcome is reported as “inactive”. In the case of `c1cnc2c(c1)ccc1cccnc12`, the outcome is reported as “inactive”. For `Nc1cccc(N)n1`, the outcome was “inactive”. With `OCC(CO)(CO)CO` the outcome was “inactive”. With `Oc1ccc(Cc2ccccc2O)cc1` the outcome was “inactive”.

Biological target: Vitamin D3 receptor (Homo sapiens) (UniProt P11473)
Test: qHTS assay to identify small molecule antagonists of the vitamin D receptor (VDR) signaling pathway (AID 743223; active = well fitted inhibition curve with a large enough effect in the signal ratio in the repeat runs, not every such curve was filed as active; the % refers to the signal ratio; note: potency is the fitted concentration of half-maximal effect)
Details: VDR-UAS-bla HEK293T, beta-lactamase FRET ratio, 16 h; series mostly up to 61 µM; activity change, negative = inhibition: at the top concentration
Summary of the method: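 Inhibition of agonist-driven VDR signalling is scored in VDR-bla cells: 3 nM final 1alpha,25-dihydroxyvitamin D3 plus compound, 16 h at 37C, then beta-lactamase detection by FRET substrate fluorescence after 2 h.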
With `CC1=CC(=O)CC(C)(C)C1` the Potency was “inactive”. With `Clc1cccc(Cl)c1NC1=NCCN1` the Potency was “inactive”. In the case of `CC1(C)C(=O)N(Cl)C(=O)N1Cl`, the Potency is reported as “inactive”. For `CCCCCCCC(=O)O`, the Potency was “inactive”. In the case of `CS(=O)(=O)c1ccc(Cl)cc1`, the “activity change, negative = inhibition” value is reported as 18.5%. For `OB(O)O`, the “activity change, negative = inhibition” value was 6.85%. For `CC(=O)OCc1ccc2c(c1)OCO2`, the Potency was “inactive”. In the case of `CCCCCCCCCCCCCC(=O)O`, the “activity change, negative = inhibition” value is reported as 8.9%. With `CC1(C)[C@@H](O[C@H]2O[C@H](C(=O)O)[C@@H](O)[C@H](O)[C@H]2O[C@@H]2O[C@H](C(=O)O)[C@@H](O)[C@H](O)[C@H]2O)CC[C@]2(C)[C@H]3C(=O)C=C4[C@@H]5C[C@@](C)(C(=O)O)CC[C@]5(C)CC[C@@]4(C)[C@]3(C)CC[C@@H]12` the “activity change, negative = inhibition” value was 0.132%. For `Cc1ccncc1`, the Potency was “inactive”. With `O=Cc1ccc(CO)o1` the Potency was “inactive”. For `CC(COCC(C)OC(=O)c1ccccc1)OC(=O)c1ccccc1` (stereo not drawn), the “activity change, negative = inhibition” value was -2.39%. With `CC(C)c1ccc(C(C)C)cc1` the “activity change, negative = inhibition” value was 5.98% [at 78.8 µM]. In the case of `O=C(NCC1CCCCN1)c1cc(OCC(F)(F)F)ccc1OCC(F)(F)F` (stereo not drawn), the Potency is reported as “inactive”. In the case of `C[n+]1ccn(CCO)c1`, the Potency is reported as “inactive”. In the case of `C=CC(=O)NCOCCCC`, the “activity change, negative = inhibition” value is reported as 5.28% [at 78.8 µM]. For `CCCCC(=O)O`, the “activity change, negative = inhibition” value was -3.97% [at 78.8 µM]. For `COc1ccc2cc3[n+](cc2c1OC)CCc1cc2c(cc1-3)OCO2`, the “activity change, negative = inhibition” value was -20.2%. For `COc1ccc([C@@H]2CC(=O)c3c(O)cc(O[C@@H]4O[C@H](CO[C@@H]5O[C@@H](C)[C@H](O)[C@@H](O)[C@H]5O)[C@@H](O)[C@H](O)[C@H]4O)cc3O2)cc1OC`, the Potency was “inactive”. For `CCCN(CCC)C(=O)SCC`, the “activity change, negative = inhibition” value was -0.548%. In the case of `CC/C(C)=N/O`, the Potency is reported as “inactive”. In the case of `CC/C=C(\C(=O)N[C@@H]1C(=O)N2C(C(=O)OCOC(=O)C(C)(C)C)=C(COC(N)=O)CS[C@H]12)c1csc(N)n1`, the “activity change, negative = inhibition” value is reported as 0.0126%. With `COC(=O)CCCCC(=O)OC` the Potency was “inactive”. In the case of `COC(=O)/C=C\C(=O)OC`, the “activity change, negative = inhibition” value is reported as 12.1%. For `O=C1C(N(CO)C(=O)NCO)N(CO)C(=O)N1CO` (stereo not drawn), the Potency was “inactive”. With `NC(N)=S` the Potency was “inactive”. With `c1cnc2c(c1)ccc1cccnc12` the Potency was 3.89 µM (active). With `Nc1cccc(N)n1` the Potency was “inactive”. With `OCC(CO)(CO)CO` the “activity change, negative = inhibition” value was -11.8%. For `Oc1ccc(Cc2ccccc2O)cc1`, the Potency was “inactive”.

Source: PubChem BioAssay (Tox21)
